Compounds with a hit are over-represented: about 6.2% of the library has one in this group of screens.
HT1080 IDH1KD tx: HT-1080 IDH1 knockdown cell toxicity (counter line). 2% of 360,000 active. HT-1080 IDH1 knockdown viability, ATP luminescence, 48 h. Potency, µM (top dose mostly 46.1 µM), for the others: top-dose activity, negative = toxicity, actives largely listed as cytotoxic;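 also: 0% = DMSO wells and -100% = cell-free medium wells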
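CellTiter-Glo luminescence after 48 h compound exposure at 37 degrees C of IDH1-knockdown HT-1080 cells in 5% FBS RPMI. %Activity scaled between DMSO wells and cell-free media wells, with curves fitted and assigned curve classes.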
ATXN2 expr inh: ATXN2 expression inhibition | AID 1745845 | HEK-293 ATXN2-luciferase reporter, luminescence, 24 h | Potency, µM (doses to about 57 µM), inactives show top-dose activity change, negative = inhibition, usual class: inhibitors | 0.72% of 360,000 active; also: % is scaled to controls: 0 for no effect and ±100 for the full control effect; nearly all actives have a fitted effect of over 55% in size
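ATXN2-luciferase reporter cells (luciferase flanked by upstream and downstream ATXN2 gene portions) were treated 24 h at 37 °C with compounds at up to 57 uM. SteadyGlo luminescence gave expression; GF-AFC fluorescence gave viability.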
KB-3-1 tox: KB-3-1 parental cell cytotoxicity. KB-3-1 viability, CellTiter-Glo ATP luminescence, 72 h. Potency, µM (top dose mostly 46.1 µM), usual class: cytotoxic. 1.4% of 400,000 active. AID 1347075; also: % is scaled to controls: 0 for no effect and ±100 for the full control effect; nearly all actives have a fitted effect of over 60% in size
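72 h, 37 °C compound treatment of KB-3-1 parental cells; CellTiter-Glo added, 10 min, luminescence read. Data corrected against DMSO-only plates and normalized before curve fitting.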
HT1080NT lethal: kills 2HG-producing HT-1080-NT fibrosarcoma cells; Potency, µM (top dose mostly 46.1 µM), without a hit: at the top dose activity, negative = less viability, most hits filed as cytotoxic; HT-1080-NT fibrosarcoma viability, CellTiter-Glo ATP luminescence, 48 h; 1.6% of 360,000 active;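 also: NT is the 2HG producing partner of a matched IDH1 knockdown line; 0% = DMSO-treated cells and -100% = media-only wells without cells; nearly all actives have a fitted effect of over 55% in size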
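Compounds were tested in concentration-response format on HT-1080-NT cells for 48 hours at 37 degrees C. Cell viability came from CellTiter-Glo luminescence; curves were classified by r2, response magnitude and activity.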
KB-V1 MDR tox: kills drug-selected multidrug resistant KB-V1 cells | 3.4% of 400,000 active | AID 1347076 | KB-V1 MDR cells viability, CellTiter-Glo, 72 h | Potency, µM (series often up to 46.1 µM), hits mostly cytotoxic; also: % is scaled to controls: 0 for no effect and ±100 for the full control effect; nearly all actives have a fitted effect of over 60% in size
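Luminescent ATP read-out (CellTiter-Glo, 10 min) measures survival of drug-selected KB-V1 MDR cells after 72 h, 37 degrees C compound exposure. Medium: phenol-red-free DMEM, 10% FBS. Values from fitted concentration-response curves.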
ATXN viability: reduces viability in counter-screen for ATXN expression inhibitors. S2 cells (HEK-293 line with an ATXN2-luciferase reporter) viability, CellTiter-Fluor protease fluorescence, 24 h. Potency, µM (highest dose often 56.7 µM), usual class: cytotoxic. 0.49% of 400,000 active; also: nearly all actives have a fitted effect of over 40% in size
Active calls of the source: *; i = inactive; ? = inconclusive; . = not tested or not shown; ! = not confirmed by another sample. Calls follow the shape of the dose curve; as a rule, active = well fitted curve in the direction sought with a large enough effect; inconclusive = small, poorly fitted or top-dose-only effect, or another doubt; inactive = no such curve, though single readings can be large; an effect the other way counts as inactive or inconclusive. Potency is read from the fitted curve at half-maximal effect.

SMILES	HT1080 IDH1KD tx	ATXN2 expr inh	KB-3-1 tox	HT1080NT lethal	KB-V1 MDR tox	ATXN viability
Cc1ccc(NC(=O)/C(C#N)=C(\N)C(Cl)(Cl)Cl)nc1	?	-15%	18µM*	?	?	?
COC(=O)c1c(SC)nc2ccccc2c1OCc1ccccc1C	.	4%	i	.	i	i
COc1ccc(C(O)(CCC(C)C)C(CN2CCOCC2)c2ccc(Cl)cc2)cc1 (stereo not drawn)	?	-28%	?	?	26µM*	i
O=C(c1cccc(Br)c1)c1cn(-c2ccccc2)nc1C(=O)c1ccccc1	4%	-12%	i	8%	12µM*	i
COc1ccc(-c2oc3cc(O)c(OC)c(O)c3c(=O)c2OC)cc1O	0.58µM*	57%	0.82µM*	0.41µM*	0.65µM*	?
Cc1cc[n+](CCC2CCCCC2)c2ccccc12	.	.	2.1µM*	.	i	.
COc1ccc(C2C3=C(COC3=O)Oc3cc4c(cc32)OCO4)cc1OC (stereo not drawn)	?	-10%	0.92µM*!	5.8µM*	?	i
CCOc1ccc(CCNC(=O)c2c3c(nc4ccccc24)C(=O)N(C2CCCCC2)C3)cc1	.	.	i	.	i	.
NC(=O)C1CCN(c2nnc(-c3ccc(Br)cc3)s2)CC1	.	.	i	.	i	.
O=C(CCc1nc(-c2ccccc2Cl)no1)NC1CCCCC1	-13%	-17%	i	-4%	i	i
COc1ccccc1Nc1cc2cc(Br)ccc2c(=O)[nH]1	?	-17%	7.3µM*	-27%	?	i
Cc1ccc(Cn2c(=O)c3ccccc3n3c(SCC(=O)N4CCCCC4C)nnc23)cc1 (stereo not drawn)	-6%	-5%	i	-3%	8.2µM*	i
Cc1cn(C)c(CC(=O)Nc2cccc(C#N)c2)c1C(=O)O	.	-5%	i	.	?	?
OCCN(Cc1cccnc1)Cc1ccccn1	-17%	-25%	i	6%	10µM*	?
C=CCN1C(=O)/C(=C/c2ccc(OCC(=O)O)cc2)S/C1=N/c1nccs1	-2%	2%	i	-4%	i	i
COc1cccc(-c2cnc3c(NC=O)cc(-c4cccc(C(=O)N(C)C)c4)cn23)c1	?	0%	i	-21%	23µM*	i
COc1ccc(C2C=C(c3ccccc3)Nc3nnnn32)cc1 (stereo not drawn)	-1%	24%	i	9%	i	.
CCOCCCn1c(SCC(=O)NCc2ccc3c(c2)OCO3)nc2ccccc2c1=O	1%	-18%	i	2%	15µM*	?
COc1cc2c(cc1Cl)/C(=C\CCN(C)C)c1ccccc1S2	?	-37%	?	?	16µM*	?
Cn1c(Cc2ccc3c(c2)OCO3)nnc1SCC(=O)N1CCc2ccccc2C1	-14%	-3%	i	0%	16µM*	i
COc1cc(C(=O)NCC(c2ccco2)N2CCCC2)ccc1OCc1c(C)noc1C (stereo not drawn)	11%	22%	?	18%	10µM*	i
C[C@@]12C(=O)Nc3ccc(Br)cc3C(=O)N1[C@H]1c3cc(Br)ccc3OC[C@@H]1[C@@H]2c1ccccc1	-18%	-13%	i	?	i	i
COc1cccc(C(=O)Nc2ccccc2)c1	-3%	46%	i	6%	i	?
COc1ccccc1NC(=O)c1ccc2c(c1)N(CC#N)C(=O)C(C)(C)O2	-2%	2%	i	-7%	i	i
CC1(C)C(N(O)C(=O)Nc2ccc(Cl)cc2)N(c2ccc(Cl)cc2)C(=O)N1CC(=O)NN=CC=Cc1ccc([N+](=O)[O-])o1 (stereo not drawn)	.	34µM*	.	.	.	.
SMILES	HT1080 IDH1KD tx	ATXN2 expr inh	KB-3-1 tox	HT1080NT lethal	KB-V1 MDR tox	ATXN viability
CCC(=O)NC(c1cc(Cl)c2cccnc2c1O)C(C)C (stereo not drawn)	.	7.1µM*	i	.	?	?
COc1ccc2c(c1)sc1nc(-c3ccccc3)cn12	4.6µM*	?	2.3µM*	2.6µM*	?	i
CCCC1=C(C(=O)OCC)C(c2ccc(F)cc2)n2ncnc2N1 (stereo not drawn)	3%	1%	i	5%	i	?
Cc1ccc(CN2CCC(c3cc(-c4ccc(Cl)cc4)n[nH]3)CC2)cc1	?	20µM*	?	0%	?	?
COc1ccc2c(c1)[N+](C)(C)C(C)(C)C=C2C	2%	.	i	0%	i	i
O=C(/C=C/c1cccc(C(F)(F)F)c1)Nc1cccc(C(F)(F)F)c1	7.9µM*	?	?	11µM*	?	?
COCCCCOc1cc2nc(N3CCCN(C)CC3)nc(NC3CCN(C)CC3)c2cc1OC	8%	.	.	-15%	.	.
N=c1sc2ccccc2n1-c1ccccc1	?	1%	?	-10%	?	i
Cc1nc(-c2ccc(Cl)cc2)sc1CCNC(=O)C(=O)Nc1ccc(F)cc1F	.	23%	i	.	i	i
Cn1nnnc1SCCNCc1cc(Cl)ccc1OCc1ccccc1	-1%	-12%	i	-6%	5.2µM*	i
COc1cc(-c2ccc3ncnc(NCCc4cnc[nH]4)c3c2)cc(OC)c1OC	.	.	i	.	i	.
O=C(Oc1c(-c2ccccc2)oc2ccccc2c1=O)c1ccccc1	-26%	0%	?	-22%	12µM*	i
CCC1CCCCN1C(=O)CSc1nc2c([nH]c3ccccc32)c(=O)n1C (stereo not drawn)	3%	-9%	i	9%	23µM*	?
COc1ccccc1NC(=O)CSc1oc(-c2ccccc2)nc1S(=O)(=O)c1ccccc1	.	-5%	i	.	i	i
COc1cccc(CNC(=O)C23CN(Cc4ccccc4)CC2C(c2ccc([N+](=O)[O-])cc2)=NO3)c1 (stereo not drawn)	-3%	8%	i	-3%	13µM*	i
COc1cc(-c2cnc3c(NC=O)cc(-c4ccc(N5CCN(C)CC5)cc4)cn23)cc(OC)c1OC	?	-30%	?	-5%	?	?

Assay outcomes from PubChem BioAssay.
